Drawing on PubChem BioAssay (EPA / NIEHS), this text covers outcome and AC50 for 38 molecules.

For orientation: AC50 means the midpoint of the concentration-response curve, whichever way the signal moves.

Calls of active or inactive are those of the source. Rule for the calls: active = hit-call score of the fitted dose curve at least 0.9, where 1 is the maximum; inactive = score below 0.9.

The first assay deals with Paired box protein Pax-6 (Homo sapiens) (UniProt P26367). Put plainly: ATG_Pax6_CIS: Attagene CIS-FACTORIAL HepG2 Assay for human Paired Box 6 (PAX6) (AID 2282956). The conditions noted are these: HepG2 CIS-FACTORIAL PAX6 reporter transcription, RNA readout; actives raise or lower the signal. The method, boiled down: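 Read-out is reporter transcript level, measured by RT-PCR with fluorescent primer extension and capillary electrophoresis after 24 h dosing of transfected HepG2 cells. Activity in either direction fitted relative to DMSO control.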
Sequence of Paired box protein Pax-6 (Homo sapiens) (P26367 whole entry, looked up): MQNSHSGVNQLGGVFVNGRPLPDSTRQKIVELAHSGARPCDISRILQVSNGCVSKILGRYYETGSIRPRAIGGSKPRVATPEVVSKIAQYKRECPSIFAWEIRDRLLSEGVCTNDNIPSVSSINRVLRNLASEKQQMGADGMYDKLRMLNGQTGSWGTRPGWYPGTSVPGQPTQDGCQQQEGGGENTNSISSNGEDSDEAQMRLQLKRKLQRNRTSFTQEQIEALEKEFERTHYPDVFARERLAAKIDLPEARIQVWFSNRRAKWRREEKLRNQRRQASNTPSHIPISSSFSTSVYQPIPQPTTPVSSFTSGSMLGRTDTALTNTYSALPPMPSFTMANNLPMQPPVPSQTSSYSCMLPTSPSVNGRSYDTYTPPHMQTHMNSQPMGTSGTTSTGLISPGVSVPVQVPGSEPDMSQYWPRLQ
Take `CCCCC(CC)COC(=O)/C=C\C(=O)OCC(CC)CCCC` (stereo unspecified): the call was inactive.

In the case of `O=C(O)C[C@H](O)C[C@H](O)/C=C/c1c(C2CC2)nc2ccccc2c1-c1ccc(F)cc1`, the result was inactive.

Regarding `O=P(c1ccccc1)(c1ccccc1)c1ccccc1`, the molecule was called inactive.

Regarding `CC(=O)Nc1ccc(C)cc1C`, the result was inactive.

As to `COC(=O)Cc1cccc2ccccc12`, the outcome was inactive.

In the case of `CC(=O)Nc1ccccc1O`, the molecule was called inactive.

With `O=C(O)c1cn(C2CC2)c2cc(N3CCNCC3)c(F)cc2c1=O`, the molecule was called inactive.

Turning to `CCCCCCCCCCCCN(CCCCCCCCCCCC)CCCCCCCCCCCC`, the outcome was inactive.

For `CSc1nnc(C(C)(C)C)c(=O)[nH]1`, the result was inactive.

Turning to `CC(=O)O[C@]1(C(C)=O)CC[C@H]2[C@@H]3C[C@H](C)C4=CC(=O)CC[C@]4(C)[C@H]3CC[C@@]21C`, the result was inactive.

As for `CC[Si](OC(C)=O)(OC(C)=O)OC(C)=O`, the molecule was called inactive.

As to `Nc1cccc(S(=O)(=O)c2cccc(N)c2)c1`, the molecule was classed as inactive.

For the molecule `CCCCCCCCC`, the molecule was classed as inactive.

Take `CC(C)(COC(=O)c1ccccc1)COC(=O)c1ccccc1`: the outcome was inactive.

Take `C=CCOC(=O)CCC1CCCCC1`: the call was inactive.

As to `COc1cccc(OC)c1`, the molecule was called inactive.

Turning to `O=C(O)c1snc(Cl)c1Cl`, the AC50 was 188 µM (active).

For the molecule `O=C(O)COCCN1CCN(C(c2ccccc2)c2ccc(Cl)cc2)CC1` (stereo unspecified), the call was inactive.

For the molecule `CN1[C@@H]2CC(OC(=O)[C@H](CO)c3ccccc3)C[C@H]1[C@@H]1O[C@@H]12` (stereo partly specified), the result was inactive.

Consider `C[Si](O[Si](C)(C)C)O[Si](C)(C)C`, for which the outcome was inactive.

Take `CCc1c(C)cc(N)c(CC)c1N`: the outcome was inactive.

For the molecule `CC(=O)[O][Al][O]C(C)=O`, the molecule was classed as inactive.

As to `CCCCCCCCCCCCCOS(=O)(=O)O`, the call was inactive.

Regarding `CCCCC[Si](OCC)(OCC)OCC`, the molecule was classed as inactive.

In the case of `Cc1ccc2ccccc2n1`, the call was inactive.

Regarding `CC(C)(C)NC(N)=O`, the result was inactive.

Turning to `CCCc1c(OCCCOc2ccc(OCC(=O)O)cc2)ccc(C(C)=O)c1O`, the result was inactive.

Turning to `CCCOCC(C)O` (stereo unspecified), the molecule was called inactive.

Take `CNCCO`: the outcome was inactive.

In the case of `CCC(C)(O)CCC=C(C)C` (stereo unspecified), the outcome was inactive.

With `COc1cc(C(C)(C)C)c(O)c(C(C)(C)C)c1`, the molecule was classed as inactive.

For `Clc1ccc(Cl)c(Cl)c1Cl`, the outcome was inactive.

Consider `O=C(O)c1cccc([N+](=O)[O-])c1`, for which the molecule was classed as inactive.

In the case of `C=CC(=O)OCCn1c(=O)n(CCOC(=O)C=C)c(=O)n(CCOC(=O)C=C)c1=O`, the AC50 was 15.7 µM (active).

Regarding `Clc1nc(C(Cl)(Cl)Cl)c(Cl)c(Cl)c1Cl`, the result was inactive.

With `O=Nc1ccc(Nc2ccccc2)cc1`, the AC50 was 33.4 µM (active).

For `N#Cc1ccccc1`, the outcome was inactive.

In the case of `O=c1[nH]c(=O)n([C@H]2CCCO2)cc1F`, the result was inactive.

Tested on in another assay: not listed separately
Put plainly: ATG_PXRE_CIS: Attagene CIS-FACTORIAL HepG2 Assay for human Pregnane X Receptor Element (PXRE) (AID 2282957). The conditions noted are these: HepG2 Attagene CIS-FACTORIAL PXRE reporter, mRNA; actives raise or lower the signal. A digest of the protocol:
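Bidirectional activity, baselined to DMSO, derived from reporter mRNA fluorescence (RT-PCR plus capillary electrophoresis) in HepG2 cells bearing cis-promoter reporter units, 24 h exposure.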
For `CCCCC(CC)COC(=O)/C=C\C(=O)OCC(CC)CCCC` (stereo unspecified), the AC50 was 4.85 µM (active).

In the case of `O=C(O)C[C@H](O)C[C@H](O)/C=C/c1c(C2CC2)nc2ccccc2c1-c1ccc(F)cc1`, the AC50 is 4.9 µM (active).

In the case of `O=P(c1ccccc1)(c1ccccc1)c1ccccc1`, the AC50 is 5.59 µM (active).

With `CC(=O)Nc1ccc(C)cc1C`, the molecule was classed as inactive.

On to `COC(=O)Cc1cccc2ccccc12`, for which the AC50 was 42.8 µM (active).

Take `CC(=O)Nc1ccccc1O`: the result was inactive.

Turning to `O=C(O)c1cn(C2CC2)c2cc(N3CCNCC3)c(F)cc2c1=O`, the call was inactive.

Consider `CCCCCCCCCCCCN(CCCCCCCCCCCC)CCCCCCCCCCCC`, for which the call was inactive.

For the molecule `CSc1nnc(C(C)(C)C)c(=O)[nH]1`, the molecule was called inactive.

For the molecule `CC(=O)O[C@]1(C(C)=O)CC[C@H]2[C@@H]3C[C@H](C)C4=CC(=O)CC[C@]4(C)[C@H]3CC[C@@]21C`, the AC50 is 2.76 µM (active).

`CC[Si](OC(C)=O)(OC(C)=O)OC(C)=O`: the AC50 is 6.28 µM (active).

Take `Nc1cccc(S(=O)(=O)c2cccc(N)c2)c1`: the molecule was classed as inactive.

Regarding `CCCCCCCCC`, the call was inactive.

With `CC(C)(COC(=O)c1ccccc1)COC(=O)c1ccccc1`, the AC50 is 34.7 µM (active).

On to `C=CCOC(=O)CCC1CCCCC1`, for which the outcome was inactive.

As to `COc1cccc(OC)c1`, the outcome was inactive.

Turning to `O=C(O)c1snc(Cl)c1Cl`, the AC50 was 26.8 µM (active).

`O=C(O)COCCN1CCN(C(c2ccccc2)c2ccc(Cl)cc2)CC1` (stereo unspecified): the outcome was inactive.

For `CN1[C@@H]2CC(OC(=O)[C@H](CO)c3ccccc3)C[C@H]1[C@@H]1O[C@@H]12` (stereo partly specified), the outcome was inactive.

As for `C[Si](O[Si](C)(C)C)O[Si](C)(C)C`, the AC50 was 13.4 µM (active).

In the case of `CCc1c(C)cc(N)c(CC)c1N`, the AC50 is 64.5 µM (active).

`CC(=O)[O][Al][O]C(C)=O`: the AC50 was 6.49 µM (active).

As for `CCCCCCCCCCCCCOS(=O)(=O)O`, the call was inactive.

Turning to `CCCCC[Si](OCC)(OCC)OCC`, the AC50 is 7.23 µM (active).

For `Cc1ccc2ccccc2n1`, the AC50 is 58.9 µM (active).

For `CC(C)(C)NC(N)=O`, the molecule was called inactive.

Consider `CCCc1c(OCCCOc2ccc(OCC(=O)O)cc2)ccc(C(C)=O)c1O`, for which the AC50 was 8.44 µM (active).

On to `CCCOCC(C)O` (stereo unspecified), for which the AC50 is 25.5 µM (active).

Turning to `CNCCO`, the call was inactive.

Take `CCC(C)(O)CCC=C(C)C` (stereo unspecified): the outcome was inactive.

Take `COc1cc(C(C)(C)C)c(O)c(C(C)(C)C)c1`: the AC50 is 2.09 µM (active).

Regarding `Clc1ccc(Cl)c(Cl)c1Cl`, the result was inactive.

Turning to `O=C(O)c1cccc([N+](=O)[O-])c1`, the result was inactive.

As to `C=CC(=O)OCCn1c(=O)n(CCOC(=O)C=C)c(=O)n(CCOC(=O)C=C)c1=O`, the molecule was classed as inactive.

On to `Clc1nc(C(Cl)(Cl)Cl)c(Cl)c(Cl)c1Cl`, for which the AC50 was 39.4 µM (active).

As for `O=Nc1ccc(Nc2ccccc2)cc1`, the half-maximal activity concentration (AC50) is 22.6 µM (active).

Turning to `N#Cc1ccccc1`, the call was inactive.

For `O=c1[nH]c(=O)n([C@H]2CCCO2)cc1F`, the outcome was inactive.
